# TWEAK-Fn14 inh – inhibitors of TWEAK-Fn14 interaction signaling | TWEAK-stimulated Fn14 reporter cells, luciferase luminescence, 8 h | inhibition, % at 10 µM | 360,000 compounds, 2% hits; in the data active = inhibition above about 50%
# HSF1 inhib – HSF1 inhibition; 300,000 compounds, 0.77% hits; AID 2098; activity change, negative = inhibition, % at 7.5 µM (by protocol); NIH3T3-HGL HSE-luciferase, MG132-induced, luminescence 8 h; hits give low values;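 active = more than half of replicate wells show activity change below -50%, luminescence cut by over half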;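 note: luciferase reports HSF-1 transcriptional activity via heat shock element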
# EBV LMP1 NFkB – reduces LMP1-driven NF-kappaB luciferase signal. inhibition, % at 12.5 µM. LMP1-induced NF-kappaB luciferase reporter cells, luminescence. AID 504558. 350,000 compounds, 0.69% hits; in the data active = inhibition above about 41%
# TROY NFkB inh – blocks TROY-dependent signaling in reporter cells. AID 1347056. Q293 LMP1-TROYcd NF-kB luciferase reporter, 4 h. inhibition, % at 10 µM. 360,000 compounds, 0.98% hits;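 active = compounds whose plate-normalised and pattern-corrected inhibition of the luciferase reporter signal at the single screening dose is 50% or more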
# HSP90 inh – HSP90 refolding inhibition in rabbit reticulocyte lysate. inhibition, % at 5.6 µM. luciferase refolding luminescence, 3 h. AID 1789. 290,000 compounds, 0.91% hits;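 active = inhibition above the screen-wide mean plus 3 SD, computed separately per campaign, cut at about 16% in these data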;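 note: inhibitors lower the luminescence because luciferase stays unfolded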
# HSF1 activator – increases HSF-1 driven luciferase reporter signal; AID 504408; activation, % at 9 µM; NIH3T3-HGL HSF-1 luciferase reporter, MG132, 8 h; 100% = twice DMSO control signal; 300,000 compounds, 1.7% hits;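 active = mean replicate activation of at least 50% with a set share of replicates each reaching 50%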
# Hits are given with their value; - = inactive; ? = inconclusive; . = no result shown. Rows were chosen to be rich in hits. Some 4.7% of all compounds tested hit in one or more screens of this group.
SMILES,TWEAK-Fn14 inh,HSF1 inhib,EBV LMP1 NFkB,TROY NFkB inh,HSP90 inh,HSF1 activator
O=C(NC(c1ccccc1)c1ccc2ccccc2n1)C1CCN(Cc2ccc(Cl)c(Cl)c2)CC1 (stereo not given),-,.,.,-,.,.
COc1ccc(C(=O)OCCN=C2NS(=O)(=O)c3ccccc32)cc1OC,-,-,-,-,-,52.5
Cc1nc2cc(NC(=O)NCc3ccc4c(c3)OCO4)ccc2o1,-,-,-,-,-,-
CCN(CC)S(=O)(=O)c1cccc(-c2nnc(SCc3nc4ccccc4s3)o2)c1,-,-,-,56.9,-,62.2
O=C(NCCN1CCOCC1)c1ccc2c(c1)N(Cc1ccccc1F)C(=O)c1ccccc1S2,-,-,-,-,-,-
CNc1nc(NCc2ccc(N(C)C)cc2)c2sccc2n1,-,.,.,-,.,.
C=CC[C@H](CC(=O)N(CCO)Cc1ccccc1)C(=O)N[C@@H](COC(=O)[C@@H](CC=C)Cc1ccc(F)cc1)Cc1c[nH]c2ccccc12,70,.,-,-,.,.
COc1ccc(S(=O)(=O)N2CCN(CC(=O)Nc3cccc(OC)c3)CC2)cc1,-,-,56.0,-,-,-
Oc1ccc(Br)cc1-c1nc2cnccn2c1NC1CCCC1,62,-,-,-,-,-
COC(=O)CCCC[C@@H]1SC[C@@H](NC(=O)OC)[C@@H]1NC(=O)OC,-,-,53,-,-,-
CCCCNC(=O)C1(C)CCCCN1C(=O)c1c(C)noc1C (stereo not given),-,.,.,-,.,.
Cc1ccc(C)c(NC(=O)CSc2nc3nc(-c4cccs4)cc(C(F)(F)F)c3c(=O)[nH]2)c1,-,-,-,53.4,-,-
c1cncc(-c2nnc(SCc3nc4ccccc4[nH]3)o2)c1,-,-68,-,74,-,-
O=C(CN(Cc1ccccc1)S(=O)(=O)c1ccccc1)N/N=C/c1ccc([N+](=O)[O-])cc1,-,-,-,-,-,-
S=C(N/N=C/c1ccc2ncccc2c1)Nc1ccccc1,-,?,-,-,-,-
Cc1c(COc2ccc3ccccc3c2)nnn1CC(=O)NS(=O)(=O)c1ccccc1C(F)(F)F,-,.,.,-,.,.
COc1ccc(C(=O)OCC(=O)c2c[nH]c3ccccc23)c(OC)c1,-,.,-,-,.,.
COc1ccc(-c2noc(CCN3C(=O)c4ccccc4C3=O)n2)cc1OC,-,-,-,-,-,87
COCCCN1C(=O)C(CC(=O)NC2CC2)CC(C(=O)N2CCOCC2)=C1C (stereo not given),-,.,.,-,.,.
N#CC(CO)(Cc1ccc(OC(F)F)cc1)c1nc2ccccc2[nH]1 (stereo not given),-,-,-,-,-,72.3
CSc1ccc(CN2CCC(C)(Oc3ccc(-n4ccnc4)cc3)C2)cc1 (stereo not given),-,.,.,-,.,.
COc1ccc(S(=O)(=O)Nc2ccncc2)c(C)c1C,-,-,-,-,-,59.9
Cn1c(NCCc2ccncc2)nc2cc(-c3cccc(C(F)(F)F)c3)sc2c1=O,-,.,.,-,.,.
CCOc1ccccc1C(=O)Nc1ccc(NC(=O)c2ccccc2)cc1,-,-79,-,-,-,-
CC(O)(c1ccc(F)c(F)c1)c1nc(-c2ccccc2)cs1 (stereo not given),-,.,.,-,.,.
SMILES,TWEAK-Fn14 inh,HSF1 inhib,EBV LMP1 NFkB,TROY NFkB inh,HSP90 inh,HSF1 activator
COc1ccc2ccc3c(c2c1)N=CC1(O3)N(C)c2ccccc2C1(C)C (stereo not given),-,-,-,-,-,-
CCOC(=O)C1=CCC(C(C)(C)C)N(S(=O)(=O)c2ccc(C)cc2)C1 (stereo not given),-,.,.,-,.,.
COc1ccc(CCNC(=O)CSc2nc3[nH]ncc3c(=O)n2-c2ccc(Br)cc2)cc1OC,-,-,-,-,-,-
COc1ccc(-c2cc(C(F)(F)F)nc(S(C)(=O)=O)n2)cc1,53,-,-,-,-,321
O=C(/C=C\c1cccs1)c1c(O)ccc2ccc(=O)oc12,50.9,-,-,-,-,-
CC(C)c1cc(C(C)C)c(S(=O)(=O)NC(c2ccccn2)C23CC2C3)c(C(C)C)c1 (stereo not given),-,.,.,-,.,.
Cc1ccc(NC(=O)CN(C(=O)N2CCN(C)CC2)S(=O)(=O)c2ccc(C)cc2)cc1,-,-,-,55.2,.,-
CCNC(=O)C1(C)CCCN(C(=O)c2cc(-c3cccs3)oc2C)C1 (stereo not given),-,.,.,-,.,.
COc1ccc(N(CC(=O)N2CCc3ccccc32)S(=O)(=O)c2c(C)noc2C)cc1,-,-,-,-,-,77
O=c1ccn([C@@H]2O[C@H](CNCc3cccn3-c3ccncc3)[C@@H](O)[C@H]2O)c(=O)[nH]1,-,.,.,-,.,.
CC(C)(C)c1cnnn1-c1ccc(C(=O)CCl)cc1,-,-57.2,-,-,-,-
CS(=O)(=O)Nc1cccc(NC(=O)C2Cc3c(-c4ccccc4)ccnc3O2)c1 (stereo not given),-,.,.,-,.,.
CCOC(=O)Cc1nnc(Nc2cccc(C)c2)c2ccccc12,-,-,-,-,-,80
COc1ccc(C(=O)Nc2ccccc2C(=O)Nc2ccccc2C(=O)O)cc1,-,-,-,-,-,?
NC(=O)c1sc2nc3c(c(-c4cccs4)c2c1N)CCCCC3,76,?,72,-,-,-
O=C(COC(=O)c1ccccc1)NC12CC3CC(CC(C3)C1)C2,-,.,-,-,.,.
CCN1C(=O)N2C[C@H]3CON(C)[C@H]3C[C@H]2c2ccccc21,-,.,.,-,.,.
Nc1[nH]c(C(=O)c2ccccc2)c(-c2ccc(Cl)cc2Cl)c1C(=O)NCCc1c[nH]c2ccccc12,-,.,.,-,.,.
COc1ccc(Nc2ncnc3c2oc2ccccc23)cc1,-,-,-,-,-,56
O=c1c2ccccc2nnn1COc1cccc2ccccc12,-,-,-,-,-,-
Cc1ccc(NC(=O)/C=N/OCC(=O)NCc2ccccc2Cl)cc1,-,-,48,-,-,-
CC(c1ccco1)N(C(=O)c1ccccc1NS(=O)(=O)c1ccc(Cl)c([N+](=O)[O-])c1)c1ccccn1 (stereo not given),-,-,-,71,-,-
Cc1cc2c(c(/C=C/C(=O)c3ccccc3)c1)OC1(C=C2)Oc2ccccc2C(=O)N1C (stereo not given),69,-,-,-,-,74
C[C@@H]1CN([C@@H](C)CO)S(=O)(=O)c2ccc(-c3ccccc3)cc2O[C@@H]1CN(C)Cc1ccccc1C(=O)O,-,.,-,-,.,.
O=C(O)CCS(=O)(=O)c1nc(-c2cccs2)cc(C(F)(F)F)n1,-,-,-,-,-,-
SMILES,TWEAK-Fn14 inh,HSF1 inhib,EBV LMP1 NFkB,TROY NFkB inh,HSP90 inh,HSF1 activator
CC(C)Nc1ncnc2ccc(Br)cc12,78,-,-,-,-,-
Cc1ccc(NC(=O)c2cc3c(=O)oc4ccccc4c3s2)nc1,-,-,-,-,-,97
CCc1cc(C=NC2CCCCC2)c(O)s1,-,-56,-,-,-,-
O=C1CC(c2ccc3c(c2)OCCO3)Oc2ccccc21 (stereo not given),-,-,-,-,-,-
COC(=O)Nc1ccc(S(=O)(=O)N2CCCc3cccc(O)c32)cc1,-,-,-,-,-,-
COc1cc(OC)c(OC)cc1/C=N/NC(=O)c1cccc(S(=O)(=O)N2CCOCC2)c1,-,-,-,-,-,-
